{
  "source": "PubChem BioAssay AID540257",
  "about": "(Southern Research Specialized Biocontainment Screening …, 2011)",
  "note": "About 15 (0.8%) of roughly 1,800 compounds were called active. These entries were drawn from the full list. Measured potencies and affinities stand elsewhere. Unmarked numbers belong to inactive results. No rule for the calls is given here.",
  "data": [
    {"assay": "antiviral activity against H1N1 influenza, dose response, cell-based, strain KY136 (AID 540257)", "conditions": "H1N1 KY136 influenza antiviral cell assay, % inhibition; series mostly up to 40 µM; inhibition: at the top concentration", "units": {"inhibition": "%"}, "values": [
      {"smiles": "CCOC(=O)CC(NS(=O)(=O)c1ccc(NC(C)=O)cc1)c1ccc(OCC)cc1", "note": "(stereo not drawn)", "inhibition": 2.13},
      {"smiles": "CN(C)c1ccc(C=c2c3ccccc3n3c2c2c([n+]3C)CCCC2)cc1", "inhibition": -4.87},
      {"smiles": "O=C(NC1CC1)C(=O)c1c(-c2ccccc2)[nH]c2ccccc12", "inhibition": 10.5},
      {"smiles": "Cc1nn(Cc2ccccc2)c(C)c1N", "inhibition": 0.83},
      {"smiles": "S=c1sscc1-c1ccccc1", "inhibition": -0.7},
      {"smiles": "COc1ccc(/C=C/C(=O)OCC(=O)NCCc2ccccc2)c(OC)c1", "inhibition": 1.74},
      {"smiles": "COc1ccc(S(=O)(=O)N2CCOCC2)cc1NC(=O)CN1CCN(C)CC1", "inhibition": 1.93},
      {"smiles": "COc1ccc(CSC2=NCCN2)cc1Cl", "inhibition": 4.9},
      {"smiles": "C=CCn1c(N)c(C(=O)NCCC2=CCCCC2)sc1=S", "inhibition": 0.45},
      {"smiles": "O=C(CN1C(=O)c2cccc3cccc(c23)C1=O)N1CCN(Cc2ccc3c(c2)OCO3)CC1", "inhibition": 0.12},
      {"smiles": "CCCn1nc([N+](=O)[O-])c(C(C#N)c2nc3ccccc3s2)c(Cl)c1=O", "note": "(stereo not drawn)", "inhibition": -5.69},
      {"smiles": "Cc1c(N2C(=O)/C(=C/c3ccccc3)SC2=S)c(=O)n(-c2ccccc2)n1C", "inhibition": 0.64},
      {"smiles": "O=C(NCCN1CCOCC1)c1cc2sccc2n1Cc1ccc(Cl)cc1", "inhibition": -1.06},
      {"smiles": "CCOC(=O)CCSCC(=O)Nc1nnc(C)s1", "inhibition": -0.12},
      {"smiles": "O=C(CSc1ccccc1)Nc1nnc(/C=C/c2ccccc2)s1", "inhibition": -1.63},
      {"smiles": "Cc1nc(CNS(=O)(=O)c2ccc3ccccc3c2)cs1", "inhibition": 1.86},
      {"smiles": "CCc1nccn1C(=O)c1cnn2c(C(F)F)cc(-c3ccc(C)cc3)nc12", "inhibition": -2.08},
      {"smiles": "Cc1c(N/N=C(\\C#N)C(=O)c2ccccc2)c(=O)n(-c2ccccc2)n1C", "inhibition": -2.12},
      {"smiles": "COc1ccc2sc(NC(=O)c3ccco3)nc2c1", "inhibition": 0.7},
      {"smiles": "CCCc1ccc2oc(C(=O)NCc3nnc(C)o3)c(C)c2c1", "inhibition": -4.06},
      {"smiles": "O=C(N/N=C/c1cc(Br)c(O)c(Br)c1O)c1cccnc1", "inhibition": -4.64},
      {"smiles": "CCn1c(C(C)NC(=O)c2cccc(C)c2)nc2ccccc21", "note": "(stereo not drawn)", "inhibition": 2.67},
      {"smiles": "COc1ccc(C(CCNCc2ccc(N(C)C)cc2)C(C)C)cc1", "note": "(stereo not drawn)", "inhibition": -5.42}
    ]}
  ]
}
